The whole screen tested about 16,000 compounds, of which about 5,700 (36%) were called active. Roughly 24% stayed inconclusive and do not appear here. Calls follow the shape of the dose curve; as a rule, active = well fitted curve in the direction sought with a large enough effect; inconclusive = small, poorly fitted or top-dose-only effect, or effect the other way; inactive = no such curve, though single readings can be large or run the other way. This is one part of the list.
The molecules below were run against Cytochrome P450 1A2 (Homo sapiens) (UniProt P05177) (assay: Cytochrome panel assay with activity outcomes). Settings: recombinant CYP, pro-luciferin dealkylation, luminescence, p450-cyp1a2; series mostly up to 57.1 µM.
Sequence of Cytochrome P450 1A2 (Homo sapiens) (P05177 whole entry, looked up): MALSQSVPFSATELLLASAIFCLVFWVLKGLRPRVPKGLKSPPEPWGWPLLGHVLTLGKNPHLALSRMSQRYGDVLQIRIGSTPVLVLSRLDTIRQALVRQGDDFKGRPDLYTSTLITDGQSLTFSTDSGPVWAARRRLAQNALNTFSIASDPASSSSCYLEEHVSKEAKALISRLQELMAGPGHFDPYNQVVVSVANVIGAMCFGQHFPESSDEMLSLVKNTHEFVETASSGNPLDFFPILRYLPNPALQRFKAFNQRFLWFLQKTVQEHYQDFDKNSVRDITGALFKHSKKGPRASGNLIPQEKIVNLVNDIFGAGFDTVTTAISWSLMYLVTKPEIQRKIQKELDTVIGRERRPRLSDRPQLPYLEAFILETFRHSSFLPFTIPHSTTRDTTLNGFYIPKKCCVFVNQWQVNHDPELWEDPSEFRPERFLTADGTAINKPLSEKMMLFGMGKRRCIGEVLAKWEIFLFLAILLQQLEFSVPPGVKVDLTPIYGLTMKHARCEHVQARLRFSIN
For `CCCCNc1nc(-c2ccccc2)c(C(=O)OCC)cc1C#N`, the AC50 was 4.47 µM (active).
In the case of `COc1ccccc1CNc1ncnc2ccc(-c3cccc(C#N)c3)cc12`, the AC50 is reported as 0.251 µM (active).
For `CC(C)C(=O)Nc1cc2c(cc1C(=O)c1ccccc1)OCCO2`, the AC50 was 14.1 µM (active).
`COc1ccc(NC(=O)N2CCCC3(CCN(S(=O)(=O)c4ccccc4)CC3)C2)cc1` was tested, and the AC50 was “inactive”.
In the case of `CC(=O)NS(=O)(=O)c1ccc(NC(=S)NC(=O)c2ccco2)cc1`, the AC50 is reported as “inactive”.
For `C[N+](C)(C)CCCCCCCCCC[N+](C)(C)C`, the AC50 was “inactive”.
For `CCN1CCCCC(=N/O)/C(=N/O)CCCC1`, the activity, negative = inhibition was -9.97% [at 11.4 µM] (inactive).
For `C[C@H]1C[C@H]2[C@H]3CCC4=CC(=O)C=C[C@@]4(C)[C@]3(F)[C@H](O)C[C@]2(C)[C@@]1(O)C(=O)COP(=O)(O)O`, the activity, negative = inhibition was 2.48% [at 11.4 µM] (inactive).
For `COc1ccc(C(=O)c2cnc3ccccc3c2-c2ccccc2)cc1`, the AC50 was 15.8 µM (active).
In the case of `CC1CN(C(NC(=O)C(C)(C)C)C(Cl)(Cl)Cl)CC(C)O1` (stereo not given), the AC50 is reported as “inactive”.
For `O=C1CN2CCN(CC2)CC(=O)Nc2ccc(cc2)S(=O)(=O)c2ccc(cc2)NC(=O)CN2CCN(CC2)CC(=O)Nc2ccc(cc2)S(=O)(=O)c2ccc(cc2)N1`, the activity, negative = inhibition was -13.1% [at 11.4 µM] (inactive).
In the case of `O=C(Nc1nnc(C2CC2)s1)c1ccncc1`, the AC50 is reported as 12.6 µM (active).
In the case of `CC(=O)Nc1ccc(OCC(O)Cn2c3ccccc3c3ccccc32)c(C)c1` (stereo not given), the AC50 is reported as 2.82 µM (active).
For `N/N=C1/c2ccccc2N[C@H]1OC(=O)Nc1ccccc1`, the AC50 was 0.501 µM (active).
For `Cc1c(C)n(C)c2ccc(C(=O)Nc3cccc4ccccc34)cc12`, the AC50 was 2 µM (active).
In the case of `CCOC(=O)N1CCC(NC(=O)C2CCN(S(=O)(=O)N3CCCC3)CC2)CC1`, the AC50 is reported as “inactive”.
In the case of `COc1ccc(NC(=O)N2CC[C@@]3(CCCN(C(=O)c4cc(C(F)(F)F)cc(C(F)(F)F)c4)C3)C2)cc1`, the AC50 is reported as “inactive”.
`COCCn1c(C)cc2c(c1=O)C(c1ccccc1F)C(C#N)=C(N)O2` (stereo not given) was tested, and the AC50 was “inactive”.
With `CCOc1ccc(S(=O)(=O)NCc2ccc(F)cc2)c2cccnc12` the AC50 was “inactive”.
`COc1cc(C(=O)Nc2nc3ccc4nc(C)sc4c3s2)cc(OC)c1OC` was tested, and the AC50 was “inactive”.
In the case of `CNc1nc(-c2cccnc2)nc2ccccc12`, the AC50 is reported as 0.1 µM (active).
In the case of `Cc1cnc(CNc2cc(-c3ccccc3C)ncn2)cn1`, the AC50 is reported as 12.6 µM (active).
For `OCCCNCc1ccccn1`, the activity, negative = inhibition was -20% [at 2.29 µM] (inactive).
For `COc1ccc(N2CCN(CCNC(=O)C3CCN(S(=O)(=O)c4cccs4)CC3)CC2)cc1`, the AC50 was “inactive”.
`COc1ccc(NC(=O)N2CCCC3(CCN(C(=O)c4cnccn4)CC3)C2)cc1` was tested, and the AC50 was “inactive”.
% is scaled to controls: 0 for no effect and ±100 for the full control effect.
